Our source for the outcome and AC50 values is PubChem BioAssay (EPA / NIEHS).

Where a structure was tested more than once in an assay, its records may differ in their call. Activity calls are given as the source filed them. The calls were made as follows: active = hit-call score of the fitted dose curve at least 0.9, where 1 is the maximum; inactive = score below 0.9.

Read-out in this assay: Thrombomodulin, THBD (gene 7056)
The assay is described as follows: BSK_CASM3C_Thrombomodulin: BioMAP Diversity Plus: CASM3C Assay for Thrombomodulin Biomarker Activity (AID 2283051).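 Also: thrombomodulin protein level measured by ELISA 24 h after dosing.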 To be noted: primary human coronary artery smooth muscle cells; actives raise or lower the signal.
Regarding `CC(C)(C)OOC(=O)c1ccccc1`, the result was inactive. Still for that read-out and setting: with `ClC1=C(Cl)C2(Cl)C3C(Cl)C=CC3C1(Cl)C2(Cl)Cl` (stereo not drawn) the entry was “inactive”; with `CCC12COCN1COC2`, “inactive”. As usually defined, the AC50 is the concentration at which the activity in the assay is half-maximal. Regarding `CCNS(=O)(=O)C(F)(F)C(F)(F)C(F)(F)C(F)(F)C(F)(F)C(F)(F)C(F)(F)C(F)(F)F`, the half-maximal activity concentration (AC50) was 24.6 µM (active) and the outcome was inactive. Consider `CN(C)c1ccccc1`, for which the result was inactive.

For `ClCCOCCCl`, the result was inactive.

For `CCOc1cccc(C2(N3CCN(c4ccccc4)CC3)CCC(C)CC2)c1` (stereo not drawn), the result was inactive. Same read-out and setting: with `CC(C)(C)C(O)(CCc1ccc(Cl)cc1)Cn1cncn1` (stereo not drawn) the entry was “inactive”. On the same count and under the same terms, with `OCCCl` the entry was “inactive”; with `CC(C)N(Cc1ccccc1)C(=O)C(C)(C)C`, “inactive”. Same read-out and setting: with `C[N+](C)(C)CC1CO1` (stereo not drawn) the entry was “inactive”; with `O=[N+]([O-])c1ccc(Oc2ccc(Cl)cc2Cl)cc1`, “inactive”. Take `C1=Cc2cccc3cccc1c23`: the result was inactive.

For `Nc1ccc(Cc2ccc(N)cc2)cc1`, the result was inactive.

In the case of `c1ccc(C2CO2)cc1` (stereo not drawn), the result was inactive.

As to `Cc1ccc([N+](=O)[O-])cc1`, the result was inactive. In the case of `CNC(=O)Oc1cccc2c1OC(C)(C)C2`, the outcome was inactive. For the compound `Cc1cccc(N)c1N`, the AC50 is 9.78 µM (active).

As for `CN(C)C(=O)Nc1ccc(Cl)cc1`, the outcome was inactive. Still for that read-out and setting: the value for `[O-][Cl+]O` was “inactive”; that for `O=C(N[C@H](c1ccccc1)[C@@H]1CN2CCC1CC2)c1c(Cl)ccc(C(F)(F)F)c1Cl` was “inactive”; that for `Clc1ccccc1Cl` was “inactive”. Still for that read-out and setting: with `OCCCBr` the entry was “inactive”. Still for that read-out and setting: with `CN(C)c1ccc(C(=O)c2ccc(N(C)C)cc2)cc1` the entry was “inactive”; with `CCCCC(CC)COC(=O)c1ccc(C(=O)OCC(CC)CCCC)c(C(=O)OCC(CC)CCCC)c1` (stereo not drawn), “inactive”.

As for `COC(=O)Nc1nc2ccccc2[nH]1`, the outcome was inactive. Take `Cc1cc(N=Nc2ccccc2C)ccc1N`: the AC50 is 10.7 µM (active).
